Only some compounds are listed: those with a hit (about 5% of all), similar ones and a draw of the others.
EBI2 antag: EBI2 (human) antagonism; P32249; EBI2 beta-arrestin recruitment, luminescence, 7a,25-OHC stimulated; inhibition, % at 5 µM; actives 0.81% (n = 360,000); AID 651636; in the data active = inhibition above about 38%;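 note: enzyme fragment complementation signal reports receptor beta-arrestin coupling in cells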
Target sequence (P32249 whole entry, looked up, the tested form may be a part): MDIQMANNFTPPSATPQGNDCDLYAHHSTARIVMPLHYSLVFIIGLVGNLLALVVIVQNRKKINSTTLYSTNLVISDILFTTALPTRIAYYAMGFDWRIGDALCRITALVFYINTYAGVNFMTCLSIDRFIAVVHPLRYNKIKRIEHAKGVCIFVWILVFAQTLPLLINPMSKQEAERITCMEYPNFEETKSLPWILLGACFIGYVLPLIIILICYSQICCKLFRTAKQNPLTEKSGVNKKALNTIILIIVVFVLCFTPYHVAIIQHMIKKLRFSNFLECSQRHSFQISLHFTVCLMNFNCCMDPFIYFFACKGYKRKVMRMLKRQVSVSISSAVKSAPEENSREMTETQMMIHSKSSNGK
SENP6 inh: inhibitors of human SENP6 protease. Recombinant SENP6 catalytic domain, aminoluciferin luminescence. inhibition, % at 10 µM. Q9GZR1. actives 1.8% (n = 330,000);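 active = inhibition above about 50% at the single tested dose, limit read from the data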
SENP7 inh: inhibitors of human SENP7 protease; recombinant SENP7, Z-RLRGG-aminoluciferin luminescence, 40 min; inhibition, % at 5 µM; actives 1.5% (n = 330,000);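 active = inhibition above about 50% at the single test dose, limit read from the data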
AHR act: activators of human aryl hydrocarbon receptor; actives 2.5% (n = 320,000); AHR-responsive luciferase reporter cells, luminescence; activation, % at 5 µM; in the data active = activation above about 47%
SENP8 block-1: blocks human SENP8 cleavage of Nedd8 substrate; inhibition, % at 20 µM; recombinant SENP8, Nedd8 substrate fluorescence; Q96LD8; actives 0.64% (n = 360,000); AID 602440; in the data active = inhibition mostly above about 40%, no sharp cut-off; inactive = mostly below about 27%
Target sequence (Q96LD8 whole entry, looked up): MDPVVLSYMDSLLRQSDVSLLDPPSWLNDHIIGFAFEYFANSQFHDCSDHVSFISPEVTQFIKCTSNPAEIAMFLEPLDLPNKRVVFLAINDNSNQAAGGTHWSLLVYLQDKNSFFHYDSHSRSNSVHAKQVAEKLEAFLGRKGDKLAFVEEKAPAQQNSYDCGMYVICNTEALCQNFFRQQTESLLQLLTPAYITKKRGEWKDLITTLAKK
SENP8 block-2: inhibitors of human SENP8 protease; Q96LD8; purified SENP8, Z-RLRGG-aminoluciferin cleavage, luminescence; inhibition, % at 10 µM; actives 1.2% (n = 330,000); in the data active = inhibition above about 50%
AHR act confirm: human AHR activation, confirmation; shares compounds with AHR act; human cells, AHR-responsive luciferase reporter, luminescence; activation, % at 9 µM; actives 87% (n = 2,300); in the data active = activation above about 49%;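 note: HepG2 hepatoma cells carrying a DRE-driven firefly luciferase reporter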
PXR act counter: PXR activation, counter-screen for AHR activators; shares compounds with AHR act; cell-based PXR reporter, luciferase luminescence; activation, % at 11.6 µM; actives 88% (n = 2,300); AID 434939; in the data active = activation above about 11%;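 note: human hepatoma DPX-2 cells expressing full-length human PXR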
Large screens that a line does not name were inactive (follow-up assays come after a bar, where shown).

CCn1c2ccccc2c2cc(NC(=O)N3CCOCC3)ccc21	AHR act 118 | AHR act confirm 99 | PXR act counter 109
Cc1cc(C)cc(NC(=S)Nc2ccccn2)c1	AHR act 90.9 | AHR act confirm 111.6 | PXR act counter 26.7
CC1CC(C)CN(C(=S)Nc2ccc(OC(F)F)cc2)C1 (stereo unspecified)	AHR act 83 | AHR act confirm 64 | PXR act counter 118
[O-][n+]1onc2c3cc(-c4ccccc4)nnc3ccc21	AHR act 88.1 | AHR act confirm 107.6
O=C(Nc1ccc2c(c1)OCCO2)c1cc2sccc2n1Cc1ccccc1	none
COC(=O)c1c(C)oc(C)c1S(=O)(=O)N1CCCC1	none
O=C(CCC(=O)NNc1nc2ccccc2c2nc(-c3ccccc3)nn12)NCCCN1CCOCC1	AHR act 83.7 | AHR act confirm 91.0 | PXR act counter 16.3
CCCN1C(=O)c2cc(C(=O)Nc3ccc(OC)cc3OC)ccc2C1Nc1ccc(OC)cc1OC (stereo unspecified)	AHR act 107.3 | AHR act confirm 79.0 | PXR act counter 64.4
COCCNC(=O)C1(C)CCCN(CCC(=O)c2ccc(Br)cc2)C1 (stereo unspecified)	none (no result: SENP6 inh, SENP7 inh, AHR act, SENP8 block-2)
Cc1cnc(NC(=O)c2c(Cl)cnn2C)s1	AHR act 88.2 | AHR act confirm 93.0
c1ccc(-c2c3ccccc3nc3[nH]c4ccccc4c23)cc1	AHR act 102.7 | AHR act confirm 67.8 | PXR act counter 31.5
COc1cc2c(cc1NC(=O)CCC(=O)O)oc1ccccc12	none
COc1ccc(C(=O)c2c3ccc(OC)cc3[n+]([O-])n2CCCC(N)=O)cc1	none
CCc1c(C2(O)CCCCC2)[nH]c2cc(C(F)(F)F)ccc12	none
Cc1[nH]n(-c2cccc3ccccc23)c(=O)c1/C=N/NC(=O)c1cccc([N+](=O)[O-])c1	none
COCCN1C(=O)C(=O)/C(=C(/O)c2ccc(C)cc2)C1c1ccccn1 (stereo unspecified)	none
O=C(O)CN1C(=O)/C(=C/C=C/c2ccccc2)SC1=S	none
CN1C(=O)C(C)(C)c2cc(S(=O)(=O)N3CCC(C(=O)NCc4ccccc4Cl)CC3)ccc21	none
O=c1c2ccccc2oc2nc(-c3ccco3)n(-c3ccccc3)c(=O)c12	AHR act 94.6 | AHR act confirm 147.6 | PXR act counter 32.7
CC(=O)N1CCN(C(=O)c2cc(=O)c3ccccc3o2)CC1	none
COc1cc(/C=C/c2nc3ccccc3c(=O)[nH]2)ccc1O	none (no result: SENP6 inh, SENP7 inh, AHR act, SENP8 block-2)
O=C(NNC(=O)c1sccc1-n1cccc1)c1ccc(Cl)cc1	AHR act 89.6 | AHR act confirm 100.0 | PXR act counter 27.8
CC(=O)c1ccc(NC(=O)c2cc(Cl)nc3ccccc23)cc1	AHR act 96.1 | AHR act confirm 81.9
COc1ccc(O)c(-c2cc(-c3ccccc3Cl)[nH]n2)c1	AHR act 124.0 | AHR act confirm 272.6 | PXR act counter 21.9
Cc1cc2cc(C)c(NCCNC(=O)c3cccs3)nc2cc1C	AHR act 97 | AHR act confirm 64 | PXR act counter 22
c1coc(C2Nc3ccccc3-c3nc4ccccc4n32)c1 (stereo unspecified)	AHR act 129.3 | AHR act confirm 49.4 | PXR act counter 70.6
CC(=O)Cc1cc(O)c2ccccc2c1OC(=O)c1ccccc1	AHR act 92.6 | AHR act confirm 98.0 | PXR act counter 16.0
C=CCn1c(-c2ccc(OC)cc2)csc1=Nc1c(C)n(C)n(-c2ccccc2)c1=O	none
CNc1ccccc1-c1nc2ccccc2n(C)c1=O	AHR act 113 | AHR act confirm 107 | PXR act counter 41
Cc1nc(SCC(=O)NCc2ccccc2)c2oc3ccccc3c2n1	none
CC1CC(C)CN(C(=O)c2ccc3c(c2NCCO)C(=O)c2ccccc2C3=O)C1 (stereo unspecified)	none
Cc1c(C(=O)NCc2ccc(F)cc2)sc(=O)n1Cc1ccccc1	none (no result: SENP6 inh, SENP7 inh, AHR act, SENP8 block-2)
CC(=O)Nc1cccc(OCCCNC(=O)c2ccc(C(C)(C)C)cc2)c1	AHR act 47.4
COc1ccc([C@H]2CC(=O)C=C(c3ccc(Cl)cc3C)C2)cc1	none
C=CCSc1nnc2nc3[nH]c4c(C)cccc4c3nn12	AHR act 105 | AHR act confirm 143 | PXR act counter 38
COc1ccc(O)c(/C=N/NC(=S)Nc2cccnc2)c1	none
COc1ccc(Br)cc1C(=O)Nc1cccc(NC(=O)c2ccco2)c1	AHR act 84 | AHR act confirm 98 | PXR act counter 15
COc1ccc(O)c(-c2cc(-c3cccs3)[nH]n2)c1	AHR act 86.5 | AHR act confirm 138.5 | PXR act counter 26.3
O=C(N/N=C/c1ccco1)c1cc(-c2ccccc2)nc2ccccc12	none
CN(CC(=O)NCc1ccco1)C(=O)C1CC(=O)N(c2ccc3c(c2)OCCO3)C1 (stereo unspecified)	none
O=C(Nc1cccc(F)c1)c1c(F)c(F)c(F)c(F)c1F	AHR act 95 | AHR act confirm 72 | PXR act counter 30
Cc1ccnc(NC(=O)Nc2ccc(Br)cc2Cl)c1	none
COc1ccc(Br)cc1C(=O)Nc1ccccc1-c1ccccc1	AHR act 82 | AHR act confirm 76 | PXR act counter 13
CCn1c(C)cc(/C=C2/NC(=O)N(c3ccccc3)C2=O)c1C	none
O=C1NC2=C(CCc3ccccc32)C(c2ccccc2)N1 (stereo unspecified)	SENP6 inh 95, SENP7 inh 73, AHR act 82, SENP8 block-2 87 | AHR act confirm inactive | PXR act counter 22
CC(C)n1cnc2cc(NCc3nc4ccccc4n3C)ccc21	SENP6 inh 61.8, AHR act 90.9 | AHR act confirm 86.5 | PXR act counter 128.0
COc1ccc(-c2sc(Nc3ccccc3)n[n+]2-c2ccc(F)cc2)c(C)c1C	none
Cc1cccc(NC(=S)NNC(=O)c2ccccc2OC(F)F)c1	AHR act 115.8 | AHR act confirm 121.3 | PXR act counter 33.8
CSc1ccc(CN(C)C(=O)c2cc(=O)[nH]c3ccccc23)cc1	none
C(#CCN1CCC(Cc2ccccc2)CC1)COCCOCc1ccccc1	none
COc1ccc(NC(=O)c2oc3ccccc3c2NC(=O)C2CC2)cc1OC	none
COc1ccc(Cl)c(-c2cc(C(=O)NC(C)C)[nH]n2)c1	none (no result: SENP6 inh, SENP7 inh, AHR act, SENP8 block-2)
